The text below walks through data of PubChem BioAssay (NCATS).

Each structure is given as a SMILES string. The source made the active and inactive calls. Calls follow the shape of the dose curve; as a rule, active = well fitted activation curve with a large enough effect; inconclusive = small, poorly fitted or top-dose-only effect; inactive = flat fitted curve, though single readings scatter.

A short description of this test: Cellular Toxicity (caspase-3) Mesangial (AID 660).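 Also: combined caspase 3 and 7 activity read by Caspase-Glo luminescence; cells exposed to compound for 16 h before the caspase read.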 Particulars: mesangial cells, normalized: DMSO 0%, 100 µM tamoxifen 100%; series mostly up to 91.7 µM; caspase-3 activation: at the top concentration. From the text: NIH Chemical Genomics Center [NCGC]
NIH Molecular Libraries Screening Centers Network [MLSCN]
National Institutes of Environmental Health Sciences [NIEHS]
National Toxicology Program [NTP]
We have developed a 1536-well cell-based assay for quantitative high throughput screening (qHTS) against a number of cell lines to determine in vitro caspase 3/7 of small molecules. This particular assay uses the mesangial cell line which is derived from normal human renal glomeruli.
NCGC Assay Protocol Summary:
The Caspase-Glo 3/7 assay (Promega) is a homogeneous method to measure caspase-3 and caspase-7 activities in cultured cells. The quantitation of caspase 3/7 activity is based on the cleavage of a peptide-aminoluciferin substrate. After caspase cleaves the substrate the free aminoluciferin is liberated and serves as the substrate of luciferase, which generates the light. The luminescent signal is proportional to amount of caspase 3/7 activity present.
Using the Caspase-Glo 3/7 assay, the amount of caspase 3/7 activity was measured in the mesangial cell line with complete culture medium following compound treatment for 16 hours. The assay was performed in opaque white 1536-well plates. In the screen, tamoxifen and doxorubicin were used as positive controls. Library compounds were measured for their ability to cause the activation of caspase 3/7 in the cell line, as reflected by an increase in luminescence signal, in a concentration-dependent manner. Data were normalized to the controls for basal activity (DMSO only) and 100% stimulation (100 uM tamoxifen). AC50 values were determined from concentration-response data modeled with the standard Hill equation.
qHTS protocol for caspase 3/7 assay in mesangial cell line
[Step] [Parameter] [Value] [Description]
1. Reagent; 5 uL; 1000 mesangial cells/well
2. Time; 5 hr; 37 °C incubation
4. Controls; 23 nL; Tamoxifen 0.23 uM to 100 uM & doxorubicin 7.0 pM to 100 uM
5. Time; 16 hr; 37 °C incubation
6. Reagent; 5 uL; Caspase-Glo 3/7 reagent
7. Time; 20 min; Room Temperature
8. Detection; Luminescence; Viewlux plate reader
Keywords: caspase 3/7, apoptosis, mesangial cell line, luminescence, NTPHTS, NTPHTS_NCGC, NIEHS, EPA, DSSTox, MLSMR, MLSCN, NIH Roadmap, qHTS, NCGC
Take `NC(=O)Nc1nc2ccccc2[nH]1`: the “caspase-3 activation” value was 0.541% (inactive). The same measure for `N=C1C=CC(=C(c2ccc(N)cc2)c2ccc(N)cc2)C=C1`: -1.15% (inactive). The same measure for `O=CC(=O)c1ccccc1`: 0.163% (inactive). Turning to `C=CC(C)(O)CCCC(C)CCCC(C)CCCC(C)C` (stereo not given), the “caspase-3 activation” value is -0.292% (inactive).

As to `Oc1ccc(O)c2c(O)cccc12`, the “caspase-3 activation” value was 0.329% (inactive).

In the case of `C=CC(=O)CC`, the “caspase-3 activation” value was 1.07% (inactive).

In the case of `Nc1ccccc1O`, the “caspase-3 activation” value is 4.55% (inactive). Regarding `O=C(OCc1ccccc1)c1ccccc1O`, the “caspase-3 activation” value is -0.409% (inactive). For `Oc1ccc2c(c1)OCO2` the value was -0.143% (inactive). For `Oc1cc(Cl)cc(Cl)c1Cl` the value was -0.77% (inactive); for `OCC(CO)(CBr)CBr`, -1.07% (inactive). The same measure for `CC(=O)c1ccc(Cl)c(Cl)c1Cl`: 1.4% (inactive); for `CCCCOC(=O)COc1ccc(Cl)cc1Cl`: -0.614% (inactive); for `CC(/C=C/C=C(C)/C=C/C(=O)O)=C\C=C\C=C(C)\C=C\C=C(C)\C=C\C(=O)O`: -1.4% (inactive). For `C[Si](C)(C)Cl`, the “caspase-3 activation” value is -0.0728% (inactive).

With `Brc1ccc(-c2ccccc2)cc1`, the “caspase-3 activation” value was -1.27% (inactive). The same measure for `O=C(Cl)c1ccc([N+](=O)[O-])cc1`: 1.79% (inactive). The same measure for `Cc1cccnc1`: -0.75% (inactive); for `Brc1cc(Oc2cc(Br)c(Br)c(Br)c2Br)c(Br)c(Br)c1Br`: -1.13% (inactive). The same measure for `O=C1OC(=O)c2ccccc21`: 0.449% (inactive). With `Cc1c2ccccc2c(C)c2c1ccc1ccccc12`, the “caspase-3 activation” value was -0.583% (inactive). For `OCC(CBr)(CBr)CBr` the value was 0.104% (inactive). The same measure for `CC(=O)Nc1cccc(C)c1`: 0.537% (inactive). For `CC(=O)OC1CC(C)OC(C)O1` (stereo not given), the “caspase-3 activation” value is -0.136% (inactive).

Take `CCCCCCCCC1CO1` (stereo not given): the “caspase-3 activation” value was 1.05% (inactive). For `CCCCCCCC/C=C\CCCCCCCC(=O)N(CCO)CCO`, the “caspase-3 activation” value was 0.583% (inactive). For `Cc1cc(=O)oc2cc(O)cc(O)c12` the value was -0.135% (inactive); for `CCCC(=O)OC(=O)CCC`, 0.422% (inactive); for `C/C=C1/C(=O)C[C@H]2[C@@H]3CCC4=CC(=O)CC[C@]4(C)[C@H]3CC[C@]12C`, -0.055% (inactive). In the case of `CCCCNCC`, the “caspase-3 activation” value is -0.762% (inactive). In the case of `CC(C)(C)C(=O)C1C(=O)c2ccccc2C1=O`, the “caspase-3 activation” value is -1.81% (inactive).

As for `Cc1ccc(O)c(N)c1`, the “caspase-3 activation” value was 16.2% (inactive). The same measure for `CC(C)COC(=O)COc1cc(Cl)c(Cl)cc1Cl`: -0.51% (inactive); for `CCCCCCc1ccc(-c2ccc(C#N)cc2)cc1`: -0.414% (inactive). The same measure for `Cc1cc2nc(N)sc2cc1C`: -4.34% (inactive).

As to `CCN(CC)c1ccc2c(C)cc(=O)oc2c1`, the “caspase-3 activation” value is 0.715% (inactive).

As for `c1cc2c3c(c1)ccc1cccc(c13)C2`, the “caspase-3 activation” value is 0.265% (inactive). `O=[N+]([O-])c1cc(Cl)c(Cl)c(Cl)c1Cl`: the “caspase-3 activation” value was 0.919% (inactive). The same measure for `Nc1ccc(N=Nc2ccccc2)c(N)c1`: -4.27% (inactive); for `CCC(Cl)CC(Cl)C(Cl)C(Cl)C(Cl)C(C)Cl` (stereo not given): 0.704% (inactive).
